Data on 40 compounds can be found in the supplement of paper PMC12024424.

Structures can show the parent of a compound that is named as a salt.

This assay relates to Staphylococcus aureus Sa2 (MRSA, cystic fibrosis isolate). In words: growth reduction vs untreated control (OD550); higher = stronger antibacterial activity. Particulars: 0.1 mM; 24 h. Here is the method:
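Single-dose screen of the MedChem Express Drug Repurposing Library (0.1 mM, 1% DMSO) against planktonic MRSA S. aureus Sa2 (CF isolate) in TSB in 96-well plates, 37 °C aerobic, 24 h. Assays were run in triplicate and repeated twice.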
On to `O=C1[C@H](CC[C@H](O)c2ccc(F)cc2)[C@@H](c2ccc(O)cc2)N1c1ccc(F)cc1` [Ezetimibe], for which the growth reduction was 91.7%.

`CCc1nc(-c2cccc(C)c2)c(-c2ccnc(NC(=O)c3ccccc3)c2)s1`: the growth reduction is 100%.

The compound `COCC[n+]1c2c(n(Cc3cnccn3)c1C)C(=O)c1ccccc1C2=O` [Sepantronium (bromide)] displayed a growth reduction of 100%.

For `Cc1c(CN(C)C(=O)/C=C/c2cnc3c(c2)CCC(=O)N3)oc2ccccc12`, the growth reduction was determined as 100%.

On to `O=C(O)c1ccc2nc(-c3cc(Cl)cc(Cl)c3)oc2c1` [Tafamidis meglumine], for which the growth reduction came to 93.9%.

With `CC1(C)CCC2=C(O1)c1ccccc1C(=O)C2=O` [β-Lapachone], the growth reduction is 100%.

`COc1cc([C@H]2C(C#N)=C(N)Oc3c2ccc(N)c3N)cc(Br)c1OC` [Crolibulin]: the growth reduction is 98.1%.

Regarding `CC[C@H]1[C@@H](O)[C@@H]2[C@H](CC[C@]3(C)[C@@H]([C@H](C)CCC(=O)O)CC[C@@H]23)[C@@]2(C)CC[C@@H](O)C[C@@H]12` [Obeticholic acid], the growth reduction was determined as 94.4%.

`CCCCCCCCCCCCCCCCOP(=O)([O-])OCC[N+](C)(C)C` [Miltefosine]: the growth reduction is 100%.

With `CC(C)COc1ccc(CNC(=O)N(Cc2ccc(F)cc2)C2CCN(C)CC2)cc1` [Pimavanserin], the growth reduction was 100%.

As for `Clc1ccccc1C(c1ccccc1)(c1ccccc1)n1ccnc1` [Clotrimazole], the growth reduction came to 100%.

In turn, `CC1=CC(=O)c2ccccc2C1=O` [Menadione] gave a growth reduction of 96.7%.

In turn, `CN1CCCC(CC2c3ccccc3Sc3ccccc32)C1` (stereo not given) [Metixene hydrochloride hydrate] showed a growth reduction of 100%.

The compound `NC(=O)c1cccc2cn(-c3ccc([C@@H]4CCCNC4)cc3)nc12` [Niraparib (tosylate)] gave a growth reduction of 99.5%.

In the case of `O=C(c1ccc(F)c(F)c1Nc1ccc(I)cc1F)N1CC(O)([C@@H]2CCCCN2)C1` [Cobimetinib], the growth reduction came out at 100%.

For the compound `CCCCCCCOc1ccc(CCC(N)(CO)CO)cc1C(F)(F)F` [Amiselimod (hydrochloride)], the growth reduction stood at 100%.

Compound `O=C(O)C1(c2ccc(-c3ccc(Cl)c(Cl)c3)c(F)c2)CC1` [Itanapraced] had a growth reduction of 100%.

`C=CC(=O)Nc1cc(Nc2nccc(-c3cn(C4CC4)c4ccccc34)n2)c(OC)cc1N(C)CCN(C)C` [Almonertinib (hydrochloride)] came in with a growth reduction of 100%.

Compound `O=C(O)c1cc(-c2ccc(F)cc2F)ccc1O` [Diflunisal] registered a growth reduction of 93.6%.

The compound `OCCN1CCN(CCCN2c3ccccc3Sc3ccc(Cl)cc32)CC1` [Perphenazine] showed a growth reduction of 100%.

The compound `Cc1c(Cl)c(C)[n+]([O-])c(Cl)c1-c1noc(-c2cc(O)c(O)c([N+](=O)[O-])c2)n1` [Opicapone] gave a growth reduction of 99.2%.

With `O=C(Nc1ncc(SCCN2CCCC2)s1)[C@]1(c2ccc(S(=O)(=O)C3CC3)cc2)C[C@H]1C1CCCCC1` [Globalagliatin], the growth reduction was 100%.

Turning to `Cc1ccc(NC(=O)c2ccc(CN3CCN(C)CC3)cc2)cc1Nc1nc(-c2cccnc2)cs1` [Masitinib (mesylate)], the growth reduction was found to be 100%.

The compound `CC(C)(C(=O)NCC(F)(F)C(F)(F)F)C(=O)N[C@@H]1C(=O)Nc2ccccc2-c2ccccc21` registered a growth reduction of 100%.

Regarding `CC(C)(C)OC(=O)N[C@H]1CCCCC/C=C\[C@@H]2C[C@@]2(C(=O)NS(=O)(=O)C2CC2)NC(=O)[C@@H]2C[C@@H](OC(=O)N3Cc4cccc(F)c4C3)CN2C1=O` [Danoprevir], the growth reduction came to 99.9%.

Consider `c1cn2cc(-c3ccc4cn[nH]c4c3)nc(Nc3ccc(N4CCOCC4)cc3)c2n1` [Entospletinib], for which the growth reduction was 100%.

`Cc1ccc(Cl)c(Nc2ccccc2C(=O)O)c1Cl` [Meclofenamate (sodium)] had a growth reduction of 97.2%.

Turning to `CN1CCN(c2ccc(C(=O)Nc3n[nH]c4ccc(Cc5cc(F)cc(F)c5)cc34)c(NC3CCOCC3)c2)CC1` [Entrectinib], the growth reduction is 100%.

In turn, `COc1cc2c(Nc3ccc(Cl)c(Cl)c3F)ncnc2cc1OC[C@@H]1C[C@@H]2CN(C)C[C@@H]2C1` [Tesevatinib] gave a growth reduction of 100%.

For `C[C@@H]1CCc2ncc(F)cc2[C@H]2CCCN2c2ccn3ncc(c3n2)C(=O)N1` [Selitrectinib], the growth reduction turned out to be 96.9%.

For `Cc1c(C)c2c(c(C)c1O)CCC(C)(COc1ccc(CC3SC(=O)NC3=O)cc1)O2` (stereo not given) [Troglitazone], the growth reduction was determined as 97.5%.

`O=C(O)C[C@H]1CCc2c1[nH]c1ccc(OCc3ccc(C4CCCC4)c(C(F)(F)F)c3)cc21` [Etrasimod] gave a growth reduction of 99%.

In the case of `O=c1[nH]c(=O)n([C@H]2C[C@H](O)[C@@H](CO)O2)cc1/C=C/Br` [Brivudine], the growth reduction was found to be 100%.

Regarding `NC(=O)C1=C(O)[C@@]2(O)C(=O)C3=C(O)c4c(O)cccc4C[C@H]3C[C@H]2CC1=O` [Incyclinide], the growth reduction was determined as 100%.

Turning to `CNC(=O)c1cc(Oc2ccc(NC(=O)Nc3ccc(Cl)c(C(F)(F)F)c3)c(F)c2)ccn1` [Regorafenib (Hydrochloride)], the growth reduction stood at 100%.

`CCN(CC)CCOc1ccc(/C(=C(/Cl)c2ccccc2)c2ccccc2)cc1` [Enclomiphene (citrate)] came in with a growth reduction of 100%.

As for `CC(C)N(CCCCOCC(=O)NS(C)(=O)=O)c1cnc(-c2ccccc2)c(-c2ccccc2)n1` [Selexipag], the growth reduction amounted to 100%.

`Cc1ccc(-c2cc(C(F)(F)F)nn2-c2ccc(S(N)(=O)=O)cc2)cc1` [Celecoxib]: the growth reduction stood at 95.6%.

Take `C=CC(=O)Nc1cccc(Oc2nc(Nc3ccc(N4CCN(C)CC4)c(F)c3)nc3[nH]ccc23)c1` [Avitinib (maleate)]: the growth reduction amounted to 100%.

For the compound `CCCCN(CCCC)C(=O)CN1C[C@H](c2ccc3c(c2)OCO3)[C@@H](C(=O)O)[C@@H]1c1ccc(OC)cc1` [Atrasentan (hydrochloride)], the growth reduction came out at 100%.
